# In PubChem BioAssay (EPA / NIEHS):
# Several values for one entry are separate records, joined by “and”; a condition that tells them apart may be missing. Equal values may be shown once. Records with an inconclusive call do not appear. Activity calls are given as the source filed them. Rule for the calls: active = hit-call score of the fitted dose curve at least 0.9, where 1 is the maximum; inconclusive = response in the unintended direction; inactive = score below 0.9.
# Experiments:
# [1] = Tanguay_ZF_120hpf_SNOU_legacy: (Legacy) Oregon State University Tanguay Lab 120 Hour Post-fertilization zebrafish Assay for Snout Malformation (AID 2283637)
# Summary of the method: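 Binary brightfield scoring of snout malformation at 120 hpf. Dechorionated 5D wild-type embryos, one per well, static exposure from 6 hpf at 28C, sealed and dark; final DMSO 0.64% (vol/vol), DMSO as baseline; 5uM trimethyltin chloride positive control.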
# [2] = Tanguay_ZF_120hpf_JAW_legacy: (Legacy) Oregon State University Tanguay Lab 120 Hour Post-fertilization zebrafish Assay for Jaw Malformation (AID 2283638);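 for AC50: active means more embryos with jaw malformation than DMSO controls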
# Summary of the method: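 Dechorionated Tropical 5D wild-type zebrafish embryos, one per well, exposed statically from 6 hpf to 120 hpf at 28C in 0.64% DMSO. Jaw malformation was scored by brightfield microscopy as present or absent. It was not scored in dead embryos.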
# [3] = Tanguay_ZF_120hpf_OTIC_legacy: (Legacy) Oregon State University Tanguay Lab 120 Hour Post-fertilization zebrafish Assay for Otic Vesicle Malformation (AID 2283639)
# Summary of the method: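 Binary scoring of otic vesicle defects at 120 hpf in zebrafish (Tropical 5D) held under static exposure at 28C, sealed and shaded, with final DMSO 0.64%. Embryos dying by 24 or 120 hpf excluded; fitted positively against DMSO.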
# [4] = Tanguay_ZF_120hpf_PE_legacy: (Legacy) Oregon State University Tanguay Lab 120 Hour Post-fertilization zebrafish Assay for Pericardial Edema (AID 2283640);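 for AC50: potency for increased incidence of pericardial edema versus DMSO baseline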
# Summary of the method: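 Tropical 5D wild-type zebrafish embryos were statically exposed until 120 hpf at 28C, with 0.64% DMSO final. Pericardial edema was scored by brightfield as present or absent; endpoints were not scored in dead embryos.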
# [5] = Tanguay_ZF_120hpf_BRAI_legacy: (Legacy) Oregon State University Tanguay Lab 120 Hour Post-fertilization zebrafish Assay for Brain Malformation (AID 2283641)
# Summary of the method: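 Tropical 5D wild-type zebrafish embryos exposed statically until 120 hpf at 28C, 0.64% DMSO final, sealed and dark. Brain malformation scored present/absent by brightfield at 120 hpf; dead embryos excluded. Trimethyltin chloride 5uM positive control.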
# [6] = Tanguay_ZF_120hpf_SOMI_legacy: (Legacy) Oregon State University Tanguay Lab 120 Hour Post-fertilization zebrafish Assay for Somite Malformation (AID 2283647)
# Summary of the method: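 Dechorionated Tropical 5D wild-type zebrafish embryos, one per well from 6 hpf, statically exposed at 28C to 120 hpf in 0.64% DMSO; somite malformation scored present/absent by brightfield; trimethyltin 5 uM positive control; dead embryos not scored.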
# [7] = Tanguay_ZF_120hpf_PFIN_legacy: (Legacy) Oregon State University Tanguay Lab 120 Hour Post-fertilization zebrafish Assay for Pectoral Fin Malformation (AID 2283648);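 note: each larva judged yes or no for fin defect by brightfield with dead larvae skipped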
# Summary of the method: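 Binary pectoral fin malformation call at 120 hpf by brightfield microscopy; 5D wild-type zebrafish, chorion removed at 4 hpf, one embryo per well from 6 hpf, static exposure at 28C; DMSO (0.64% final) as baseline.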
# [8] = Tanguay_ZF_120hpf_CFIN_legacy: (Legacy) Oregon State University Tanguay Lab 120 Hour Post-fertilization zebrafish Assay for Caudal Fin Malformation (AID 2283649)
# Summary of the method: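 Dechorionated Tropical 5D wild-type embryos, one per well from 6 hpf, static exposure to 120 hpf at 28C in 0.64% DMSO. Caudal fin malformation scored by brightfield as present/absent; not scored in dead embryos.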
# [9] = Tanguay_ZF_120hpf_PIG_legacy: (Legacy) Oregon State University Tanguay Lab 120 Hour Post-fertilization zebrafish Assay for Pigmentation Malformation (AID 2283650)
# Summary of the method: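 Brightfield scoring of pigmentation malformation at 120 hpf, recorded as binary present/absent per larva. Exposure: dechorionated 5D wild-type embryos, one per well, static from 6 hpf at 28C, final DMSO 0.64% (vol/vol). Dead embryos not scored.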
# [10] = Tanguay_ZF_120hpf_CIRC_legacy: (Legacy) Oregon State University Tanguay Lab 120 Hour Post-fertilization zebrafish Assay for Circulatory Malformation (AID 2283651)
# Summary of the method: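 Binary circulatory malformation call at 120 hpf by brightfield imaging of zebrafish larvae; chorion removed at 4 hpf, static exposure from 6 hpf in sealed dark plates at 28C, final DMSO 0.64%; non-mortality endpoints skipped if embryo died.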
# [11] = Tanguay_ZF_120hpf_SWIM_legacy: (Legacy) Oregon State University Tanguay Lab 120 Hour Post-fertilization zebrafish Assay for Swim Bladder Malformation (AID 2283654);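 note: swim bladder malformation in each larva scored yes or no under brightfield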
# Summary of the method: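 Tropical 5D embryos dechorionated at 4 hpf; 1 embryo/well from 6 hpf; static, sealed, dark exposure at 28C until 120 hpf; final DMSO 0.64%; 5uM trimethyltin chloride positive control; swim bladder defect recorded yes/no; dead embryos not scored.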
# [12] = Tanguay_ZF_120hpf_TRUN_legacy: (Legacy) Oregon State University Tanguay Lab 120 Hour Post-fertilization zebrafish Assay for Truncated Body (AID 2283655)
# Summary of the method: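 Dechorionated Tropical 5D wild-type embryos placed singly from 6 hpf and statically exposed to 120 hpf at 28C, final DMSO 0.64%. Truncated body scored as present/absent by brightfield; not scored in dead embryos.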
# [13] = Tanguay_ZF_120hpf_NC_legacy: (Legacy) Oregon State University Tanguay Lab 120 Hour Post-fertilization zebrafish Assay for Notochord and Tail Malformation (AID 2283656)
# Summary of the method: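 Binary scoring of notochord distortion by brightfield microscopy; embryos dying were not scored. Wild-type Tropical 5D embryos, chorion removed, exposed singly and statically from 6 to 120 hpf, 28C, sealed, 0.64% DMSO.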
# [14] = read-out: ABC Transporter (ABCB1), ABCB1 (gene 5243); experiment: CLD_ABCB1_6hr: CellzDirect (CLD) Gene Expression Assay for ABC Transporter (ABCB1) at 6 hours (AID 2283659);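 note: hits raise ABCB1 transcript above the DMSO vehicle baseline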
# Summary of the method: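 ABCB1 transcript measured by quantitative nuclease protection assay, chemiluminescent read-out, 6 h after dosing human hepatocyte cultures (0.2% DMSO vehicle, daily redosing). Activity fitted as increase over DMSO baseline; cytotoxicity flagged by phase-contrast morphology.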
# [15] = read-out: Broad substrate specificity ATP-binding cassette transporter ABCG2 (Homo sapiens) (UniProt Q9UNQ0); experiment: CLD_ABCG2_6hr: CellzDirect (CLD) Gene Expression Assay for ABC Transporter (ABCG2) at 6 hours (AID 2283660)
# Summary of the method: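 ABCG2 mRNA induction measured by qNPA chemiluminescence in human primary hepatocyte cultures, 6 h post-dose. Chemicals tested at several concentrations against a 0.2% DMSO vehicle; positive-direction fit relative to DMSO.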
# [16] = read-out: xenobiotic metabolism (CYP1A1), CYP1A1 (gene 1543); experiment: CLD_CYP1A1_6hr: CellzDirect (CLD) Gene Expression Assay for xenobiotic metabolism (CYP1A1) at 6 hours (AID 2283661);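 for AC50: potency for transcript induction above DMSO vehicle baseline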
# Summary of the method: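 Read-out 6 h post-dose: qNPA chemiluminescent quantitation of transcript induction against 0.2% DMSO. Cells were cultured primary human hepatocytes from two separate donor preparations; phase-contrast morphology annotated apparent cytotoxicity.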
# Sequence of Broad substrate specificity ATP-binding cassette transporter ABCG2 (Homo sapiens) (Q9UNQ0 whole entry, looked up): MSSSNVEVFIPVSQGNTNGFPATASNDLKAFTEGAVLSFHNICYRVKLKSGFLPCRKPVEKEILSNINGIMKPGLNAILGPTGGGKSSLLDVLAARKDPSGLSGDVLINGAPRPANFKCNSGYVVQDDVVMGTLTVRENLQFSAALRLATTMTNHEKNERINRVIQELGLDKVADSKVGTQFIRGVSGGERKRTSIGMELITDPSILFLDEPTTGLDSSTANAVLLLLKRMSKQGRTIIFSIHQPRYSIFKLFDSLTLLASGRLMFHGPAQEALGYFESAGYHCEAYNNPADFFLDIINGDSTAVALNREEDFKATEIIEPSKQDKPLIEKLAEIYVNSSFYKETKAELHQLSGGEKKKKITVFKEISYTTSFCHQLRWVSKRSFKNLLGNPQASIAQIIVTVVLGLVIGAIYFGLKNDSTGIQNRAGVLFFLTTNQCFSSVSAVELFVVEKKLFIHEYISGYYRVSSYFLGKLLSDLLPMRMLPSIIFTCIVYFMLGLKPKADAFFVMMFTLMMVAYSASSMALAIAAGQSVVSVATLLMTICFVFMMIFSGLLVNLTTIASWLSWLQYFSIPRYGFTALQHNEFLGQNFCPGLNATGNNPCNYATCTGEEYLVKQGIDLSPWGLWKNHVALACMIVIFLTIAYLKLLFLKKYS
smiles,measurement,setting,value
COC(=O)C(C)Oc1ccc(Oc2ccc(Cl)cc2Cl)cc1 (centres undefined),outcome,[1],inactive
same,outcome,[2],inactive
same,outcome,[3],inactive
same,outcome,[4],inactive
same,outcome,[5],inactive
same,outcome,[6],inactive
same,outcome,[7],inactive
same,outcome,[8],inactive
same,outcome,[9],inactive
same,outcome,[10],inactive
same,outcome,[11],inactive
same,outcome,[12],inactive
same,outcome,[13],inactive
same,outcome,[14],inactive
same,outcome,[15],inactive
same,AC50,[16],3.97 µM (active) and 4.59 µM (active)
Fc1ccc(Oc2ccnc3cc(Cl)cc(Cl)c23)cc1,outcome,[1],inactive
same,outcome,[2],inactive
same,outcome,[3],inactive
same,outcome,[4],inactive
same,outcome,[5],inactive
same,outcome,[6],inactive
same,outcome,[7],inactive
same,outcome,[8],inactive
same,outcome,[9],inactive
same,outcome,[10],inactive
same,outcome,[11],inactive
same,outcome,[12],inactive
same,outcome,[13],inactive
same,outcome,[15],inactive
CCCN(CCC)c1c([N+](=O)[O-])cc(S(N)(=O)=O)cc1[N+](=O)[O-],outcome,[1],inactive
same,outcome,[2],inactive
same,outcome,[3],inactive
same,outcome,[4],inactive
same,outcome,[5],inactive
same,outcome,[6],inactive
same,outcome,[7],inactive
same,outcome,[8],inactive
same,outcome,[9],inactive
same,outcome,[10],inactive
same,outcome,[11],inactive
same,outcome,[12],inactive
same,outcome,[13],inactive
same,outcome,[14],inactive
same,outcome,[15],inactive
C#CCOS(=O)OC1CCCCC1Oc1ccc(C(C)(C)C)cc1 (centres undefined),outcome,[1],inactive
same,outcome,[2],inactive
same,outcome,[3],inactive
same,outcome,[4],inactive
same,outcome,[5],inactive
same,outcome,[6],inactive
same,outcome,[7],inactive
same,outcome,[8],inactive
same,outcome,[9],inactive
same,outcome,[10],inactive
same,outcome,[11],inactive
same,outcome,[13],inactive
same,outcome,[15],inactive
C=CCC1=C(C)C(OC(=O)C2C(C=C(C)C)C2(C)C)CC1=O (centres undefined),outcome,[1],inactive
same,outcome,[2],inactive
same,outcome,[3],inactive
same,outcome,[4],inactive
same,outcome,[5],inactive
same,outcome,[6],inactive
same,outcome,[7],inactive
same,outcome,[8],inactive
same,outcome,[9],inactive
same,outcome,[10],inactive
same,outcome,[11],inactive
same,outcome,[12],inactive
same,outcome,[13],inactive
same,outcome,[14],inactive
same,outcome,[15],inactive
N#CC(CCc1ccc(Cl)cc1)(Cn1cncn1)c1ccccc1 (centres undefined),outcome,[1],inactive
same,outcome,[2],inactive
same,outcome,[3],inactive
same,outcome,[4],inactive
same,outcome,[5],inactive
same,outcome,[6],inactive
same,outcome,[7],inactive
same,outcome,[8],inactive
same,outcome,[9],inactive
same,outcome,[10],inactive
same,outcome,[11],inactive
same,outcome,[13],inactive
same,outcome,[14],inactive
same,outcome,[15],inactive
CCON=C(CC)C1=C(O)CC(c2c(C)cc(C)cc2C)CC1=O (centres undefined),outcome,[1],inactive
same,outcome,[2],inactive
same,outcome,[3],inactive
same,outcome,[4],inactive
same,outcome,[5],inactive
same,outcome,[6],inactive
same,outcome,[7],inactive
same,outcome,[8],inactive
same,outcome,[9],inactive
same,outcome,[11],inactive
same,outcome,[12],inactive
same,outcome,[13],inactive
same,outcome,[15],inactive
CN(C)C(=S)SSC(=S)N(C)C,outcome,[1],inactive
same,outcome,[2],inactive
same,outcome,[3],inactive
same,outcome,[4],inactive
same,outcome,[5],inactive
same,outcome,[6],inactive
same,outcome,[7],inactive
same,outcome,[8],inactive
same,outcome,[9],inactive
same,outcome,[10],inactive
same,outcome,[12],inactive
same,outcome,[13],inactive
same,outcome,[14],inactive
same,outcome,[15],inactive
Cc1c(F)c(F)c(COC(=O)C2C(/C=C(\Cl)C(F)(F)F)C2(C)C)c(F)c1F (centres undefined),AC50,[1],4.35 µM (active)
same,AC50,[2],2.75 µM (active)
same,AC50,[3],3.67 µM (active)
same,AC50,[4],5.03 µM (active)
same,AC50,[5],2.6 µM (active)
same,outcome,[6],inactive
same,AC50,[7],3.13 µM (active)
same,outcome,[8],inactive
same,AC50,[9],3.42 µM (active)
same,outcome,[10],inactive
same,outcome,[11],inactive
same,AC50,[12],2.36 µM (active)
same,outcome,[13],inactive
same,outcome,[14],inactive
same,outcome,[15],inactive
same,outcome,[16],inactive
CCCCNC(=O)OCC#CI,outcome,[1],inactive
same,outcome,[2],inactive
same,outcome,[3],inactive
same,outcome,[4],inactive
same,outcome,[5],inactive
same,outcome,[6],inactive
same,outcome,[7],inactive
same,outcome,[8],inactive
same,outcome,[9],inactive
same,outcome,[10],inactive
same,outcome,[11],inactive
same,outcome,[12],inactive
same,outcome,[13],inactive
same,outcome,[14],inactive
same,outcome,[15],inactive
COC(=O)c1ccccc1C(=O)OC,outcome,[1],inactive
same,outcome,[2],inactive
same,outcome,[3],inactive
same,outcome,[4],inactive
same,outcome,[5],inactive
same,outcome,[6],inactive
same,outcome,[7],inactive
same,outcome,[8],inactive
same,outcome,[9],inactive
same,outcome,[10],inactive
same,outcome,[11],inactive
same,outcome,[12],inactive
same,outcome,[13],inactive
same,outcome,[14],inactive
same,outcome,[15],inactive
N#Cc1cc(Br)c(O)c(Br)c1,outcome,[1],inactive
same,outcome,[2],inactive
same,outcome,[3],inactive
same,outcome,[4],inactive
same,outcome,[5],inactive
same,outcome,[6],inactive
same,outcome,[7],inactive
same,outcome,[8],inactive
same,outcome,[9],inactive
same,outcome,[10],inactive
same,outcome,[11],inactive
same,outcome,[12],inactive
same,outcome,[13],inactive
same,outcome,[14],inactive
